# High-throughput results: PubChem, National Center for Advancing Translational Sciences (NCATS)
# In the library only some 18% were active in any assay of this set; here they are far more common.
# RORg inh: ROR gamma (mouse) transcription inhibition; P51450; Drosophila S2 Gal4-RORgamma UAS-luciferase reporter, 20 h; Potency, µM (titrated, usually from 53.6 µM), without a hit: at the highest dose activity change, negative = inhibition, most hits filed as inhibitors; hit rate 5.4% among 310,000; note: potency is the fitted concentration of half-maximal effect; nearly all actives have a fitted effect of over 60% in size
# Target sequence (P51450 whole entry, looked up, the tested form may be a part): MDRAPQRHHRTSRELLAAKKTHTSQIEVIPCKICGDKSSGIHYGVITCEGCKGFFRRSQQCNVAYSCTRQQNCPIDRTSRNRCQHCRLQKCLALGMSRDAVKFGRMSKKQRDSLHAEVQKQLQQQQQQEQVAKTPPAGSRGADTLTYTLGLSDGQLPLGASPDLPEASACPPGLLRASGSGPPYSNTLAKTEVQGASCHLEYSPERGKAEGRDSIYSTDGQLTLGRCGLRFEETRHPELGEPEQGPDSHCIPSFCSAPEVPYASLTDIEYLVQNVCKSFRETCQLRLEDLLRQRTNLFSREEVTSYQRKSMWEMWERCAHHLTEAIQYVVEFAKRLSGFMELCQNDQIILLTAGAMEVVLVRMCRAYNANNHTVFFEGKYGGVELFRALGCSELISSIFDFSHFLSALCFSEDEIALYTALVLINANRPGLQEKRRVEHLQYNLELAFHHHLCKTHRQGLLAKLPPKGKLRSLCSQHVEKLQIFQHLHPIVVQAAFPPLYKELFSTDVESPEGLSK
#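 Schneider cells (Drosophila), stable Gal4 DBD–ROR gamma + UAS-luc; 1 hr cmpd preincubation; Cu2+ induction 700 uM final; 20 hr ambient; luminescence.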
# LDHA block: inhibitors of human lactate dehydrogenase A; P00338; purified LDHA, NADH/diaphorase-resazurin fluorescence; hits give low values; activity change, % (values are at about 110 or 230 µM); hit rate 0.15% among 480,000; in the data active = activity change below about -30%; inconclusive = mostly about -25% to -30%;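 note: plate controls were DMSO wells for no effect and wells without enzyme for full effect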
#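 Enzyme activity of human lactate dehydrogenase 5 (2 nM; 0.06 mM NADH, 0.2 mM pyruvate, 5 min, RT) is measured via a resazurin/diaphorase fluorescence readout of residual NADH.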
# IL1B secr inh: inhibitors of inflammasome signaling (IL-1 beta secretion) | THP-1 LPS/ATP IL-1B secretion, AlphaLISA, 16 h; hits give low values | activity change, % at 57.5 µM | hit rate 4.7% among 360,000; in the data active = activity change below about -50%; inconclusive = mostly about -30% to -49%
#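 THP-1 cells pretreated 1 hr with compounds (up to 57.5 uM final), then stimulated with LPS (250 ng/mL final) plus ATP (1.25 mM final); secreted IL-1B measured by AlphaLISA after 16 hr, decreased signal indicating inhibition.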
# DT40 TDP1 CPT: DT40-hTDP1 cell growth loss with CPT; chicken DT40 Tdp1-/-;hTDP1 cells + 20 nM CPT, ATP luminescence, 48 h; Potency, µM (series often up to 46.2 µM), inactives show top-dose activity change, negative = growth inhibition, hits mostly inhibitors; hit rate 12% among 420,000; AID 686979; note: potency is the fitted concentration of half-maximal effect; nearly all actives have a fitted effect of over 55% in size
#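 Chicken DT40 Tdp1-/- cells stably complemented with human TDP1 were seeded at 400 cells/well in medium containing 20 nM camptothecin, exposed to pin-transferred compounds, and grown at 37 °C for at least 48 hr. Viability was read as ATP luminescence.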
# TDP1 cell noCPT: qHTS for Inhibitors of human tyrosyl-DNA phosphodiesterase 1 (TDP1): qHTS in cells in absence of CPT; AID 686978, 2013; Potency, µM (titrated, usually from 46.2 µM), inactives show top-dose activity change, negative = growth inhibition, usual class: inhibitors; DT40 Tdp1-/- hTDP1 cells, no CPT, ATP luminescence, 48 h; hit rate 15% among 420,000; note: potency is the fitted concentration of half-maximal effect; nearly all actives have a fitted effect of over 55% in size
#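 Compound effects on proliferation are scored in DT40 Tdp1-/-;hTDP1 cells in the absence of CPT. ATP levels (CellTiter-Glo luminescence) are recorded after a ≥48 hr, 37 °C incubation.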
# Gal4-VP16 FLuc: inhibits Gal4-VP16 luciferase reporter, ROR gamma counter-screen; Drosophila S2 Gal4-VP16 UAS-luciferase, luminescence, 20 h; Potency, µM (titrated, usually from 53.6 µM), for the others: top-dose activity, negative = inhibition, most hits filed as inhibitors; hit rate 3.5% among 310,000;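 note: Gal4-VP16 expression switched on by copper sulfate through the metallothionein promoter; potency is the fitted concentration of half-maximal effect; nearly all actives have a fitted effect of over 50% in size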
# Starred values were filed as active, the others as inactive; ? = inconclusive; nt = no result shown; [ ] = remark or other dose. Unless noted, calls come from the whole dose curve; as a rule, active = well fitted curve in the direction sought with a large enough effect; inconclusive = small, poorly fitted or top-dose-only effect, or another doubt; inactive = no such curve, though single readings can be large; an effect the other way counts as inactive or inconclusive. Unless noted, % is set by controls: 0 for no effect and ±100 for the full control effect.
SMILES,RORg inh,LDHA block,IL1B secr inh,DT40 TDP1 CPT,TDP1 cell noCPT,Gal4-VP16 FLuc
CC(=O)c1c(C)[nH]c(C(=O)OCC(=O)Nc2ccc(Cl)c(S(=O)(=O)N(C)C)c2)c1C,18.8%,-1.8,-29.0,7.31µM*,9.2µM*,?
Cc1sc2nc(SCC(=O)Nc3ccccc3F)[nH]c(=O)c2c1C,-7.0%,-11.9,16.0,-6.0%,-22.0%,7.3%
Cc1ccc(CNC(=O)c2ccc3nc4[nH]c5ccccc5c4nc3c2)cc1,?,nt,nt,nt,nt,7.08µM*
C#CCNC(=O)c1cc(-c2ccccc2)nc2ccccc12,nt,5.4,nt,nt,nt,nt
CCOC(=O)c1c(N)nn(C(=O)CC)c1-c1ccccc1,40.2%,0.3,-0.9,-12.3%,-26.5%,-4.4%
Cc1ccc(OCc2nc(C#N)c(N3CCCCC3)o2)cc1,?,-3.9,?,7.1%,-3.0%,-2.0%
CN(C)c1ccc(/C=N\Nc2ccccn2)cc1,?,0.3,-11.3,20.6µM*,23.1µM*,?
CC(C)(C)NC(=S)NNC(=O)c1cccc(Br)c1,4.47µM*,-4.5,10.0,5.8µM*,6.51µM*,?
COc1ccc(S(=O)(=O)N(Cc2cc3cc(C)ccc3[nH]c2=O)CC2CCCO2)cc1 (stereo not drawn),0.9%,-3.2,-15.9,?,20.6µM*,3.0%
CCC(Sc1nncn1CCOC)C(=O)c1ccc(OC)cc1 (stereo not drawn),nt,-4.6,nt,nt,nt,nt
COc1ccc(-c2[nH]ncc2C(=O)NCc2ccccc2C)cc1,nt,-6.4,nt,-8.4%,-12.0%,nt
CCOC(=O)C1(C)CCCCN1C(=O)c1ccco1 (stereo not drawn),nt,-4.8,-3.1,-7.2%,-2.2%,nt
CCCN1CCN(CC(=O)Nc2nc3ccccc3s2)CC1,18.1%,-3.0,-14.0,32.7%,-1.8%,-10.6%
S=c1nc(-c2csc3c2CCCC3)[nH][nH]1,3.98µM*,-1.0,0.0,16.4µM*,16.4µM*,11.2µM*
O=C(CN1C(=O)COc2ccc(S(=O)(=O)N3CCCC3)cc21)NCCc1ccc(Cl)cc1,nt,-0.2,nt,?,23.1µM*,nt
COc1ccc(C)cc1NC(=O)C(C)O/N=C/c1ccc(Cl)cc1 (stereo not drawn),nt,0.5,nt,nt,nt,nt
Cc1csc(SCC(=O)N2CCOc3ccc(C(O)C4CCCCC4)cc3C2)n1 (stereo not drawn),nt,nt,nt,?,20.6µM*,nt
CCOC(=O)C1=C(c2ccccc2)NC(N)=NC1c1ccc(OCc2ccc(Cl)cc2)c(OC)c1 (stereo not drawn),-0.7%,-0.1,?,23.1µM*,?,-18.2%
COc1ccc(CCn2c(C(C)C)nc3oc4ccccc4c(=O)c3c2=O)cc1,-17.3%,-5.6,-8.4,?,29.1µM*,-5.5%
COc1cc(C2=NOC(C(=O)NCc3ccc(F)cc3)C2)cc(OC)c1OC (stereo not drawn),1.8%,1.4,25.4,0.82µM*,0.581µM*,1.5%
OC(COc1ccccc1F)CN1CCC(Cc2ccccc2)CC1 (stereo not drawn),-31.2%,-4.0,-25.8,?,?,-0.8%
CCOc1nc2c(c(=O)n(C)c(=O)n2C)n1Cc1ccccc1Cl,40.7%[10 µM],-15.4,14.8,16.4µM*,11.6µM*,0.8%
CCCC(=O)NCCCCCCNC(=O)CCC,nt,6.8,nt,nt,nt,nt
O=S(=O)(c1ccc(F)cc1)N1CCN=C1SCc1cccnc1,4.1%,-10.3,21.4,-5.3%,?,-0.3%
CCCC(C(=O)NC1CCCCC1)(c1ccccc1)c1ccccc1,nt,6.4,nt,nt,nt,nt
SMILES,RORg inh,LDHA block,IL1B secr inh,DT40 TDP1 CPT,TDP1 cell noCPT,Gal4-VP16 FLuc
Cc1cc(C(=O)CSc2ncn[nH]2)c(C)n1-c1cccc(S(=O)(=O)N2CCOCC2)c1,23.6%[10 µM],-0.1,-17.2,?,18.4µM*,-6.6%
COc1ccc(NC(=O)C2CCN(C(=O)c3ccc(OC)cc3)CC2)cc1,-13.9%,-4.6,13.3,14.6µM*,?,-15.9%
CCCC(C)NC(=O)c1cccc(C#N)c1 (stereo not drawn),nt,3.9,nt,nt,nt,nt
CCOC(=O)C(=O)CC(=O)c1cc(Cl)ccc1Cl,nt,12.6,nt,nt,nt,nt
O=C(Nc1ccc(NC(=O)C2CC2)cn1)c1ccccc1Cl,?,3.1,0.0,?,?,-3.1%[0.365 µM]
CCOc1cc(/C=N/Nc2nc3ccccc3[nH]2)cc(Br)c1OCC(=O)N(C)C,?,-6.4,-92.4*,10.3µM*,13µM*,-0.9%
CCCCN(C)CCNC(=O)c1ccc2c(=O)n(CCc3ccccc3)c(=O)[nH]c2c1,nt,-2.1,nt,13µM*,23.1µM*,nt
COc1ccc(NC(=O)CCc2c(OC)nc3c(c(C)nn3-c3ccccc3)c2C)cc1,nt,-4.6,nt,nt,nt,nt
O=C(Cc1ccc2c(c1)CCCC2)N1CCC(NS(=O)(=O)c2ccccc2)CC1,nt,2.3,nt,nt,nt,nt
Cc1ccc(-c2[nH]ncc2CNC(C)c2cccs2)cc1 (stereo not drawn),nt,4.6,nt,nt,nt,nt
CCN(CC)c1ccc(C=Nc2ccc(Nc3ccccc3)cc2)cc1,nt,-1.8,nt,nt,nt,nt
COc1ccc(Nc2nc(-c3sc(C)nc3C)cs2)c(OC)c1,-5.4%,-2.4,-14.0,6.51µM*,8.2µM*,-20.3%
Nc1ccccc1Oc1ccccc1,-2.0%,6.4,nt,nt,nt,-11.0%
Cc1noc(C)c1CSc1nnc(-c2ccccc2F)n1CCc1ccccc1,-37.7%,-3.6,0.0,18.4µM*,?,2.4%
CCc1cnc2c(c1SC(C(C)=O)C(=O)N(C)C)c(=O)n(C)c(=O)n2C (stereo not drawn),nt,-1.2,nt,23.1µM*,?,nt
CN(C)c1ccc(/C=C/c2cc(/C=C/c3ccc(N(C)C)cc3)c3ccccc3n2)cc1,nt,3.9,nt,?,11.2µM*,nt
CC(=O)Nc1ccc(-c2ccnc3c2CC(C)(C(=O)Nc2ccc(C(C)C)cc2)O3)cc1 (stereo not drawn),nt,-6.8,-84.5*,23.1µM*,20.6µM*,nt
CCOC(=O)c1cnc2ccc(OCC)cc2c1NCc1ccccc1,2.82µM*,7.0,?,5.8µM*,6.51µM*,5.01µM*
COc1ccc(NC(=S)N(CCCN2CCC(C)CC2)Cc2cccs2)cc1,10.1%,-6.4,-51.3*,-9.7%,?,1.8%
